PubChem BioAssay (Tox21)
Inconclusive results are not listed. The source made the active and inactive calls. The call rests on the fitted dose curve; in most records, active means well fitted inhibition curve with a large enough effect in the signal ratio in the repeat runs (not every such curve was filed as active); inconclusive means weak or mixed curves, or effect the other way; inactive means no such curve, though single readings can be large or run the other way; the % refers to the signal ratio.

What follows are compounds tested against Estrogen receptor beta (Homo sapiens) (UniProt Q92731) (assay: qHTS assay to identify small molecule antagonists of the estrogen receptor beta (ER-beta) signaling pathway (AID 1259378)). Conditions: ER-beta-UAS-bla HEK293T, beta-lactamase FRET ratio, 16 h; series mostly up to 92.4 µM; activity, negative = inhibition: at the top concentration.
Excerpt: National Center for Advancing Translational Sciences [NCATS]
NIH Chemical Genomics Center [NCGC]
U.S. Environmental Protection Agency [EPA]
National Institutes of Environmental Health Sciences [NIEHS]
National Toxicology Program [NTP]
U.S. Food and Drug Administration [FDA]
Estrogen receptor (ER), a nuclear hormone receptor, plays an important role in development, metabolic homeostasis and reproduction. Two subtypes of ER, ER-alpha and ER-beta, have similar expression patterns with some uniqueness in both types. Endocrine disrupting chemicals (EDCs) and their interactions with steroid hormone receptors like ER causes disruption of normal endocrine function. To identify the compounds that inhibit ER signaling, an ER-beta-UAS-bla GripTite cell line (Life Technologies, Madison, WI, USA) containing a beta-lactamase reporter gene under the control of an UAS response element was used to screen Tox21 10K compound library.
Tox21 Assay Protocol Summary:
ER-beta-UAS-bla HEK293T cells were dispensed at 2,000 cells/4 uL of assay medium containing 2% charcoal stripped FBS per well into black wall/clear-bottom 1536-well plates using a Multidrop Combi (ThermoFisher Scientific, Waltham, MA) dispenser. After the assay plates were incubated at a 37C and 5% CO2 for 6 hr, 23 nL of compounds dissolved in DMSO, positive controls or DMSO only was transferred to the assay plate by a Pintool station (Kalypsys, San Diego, CA), followed by addition of 1 uL (1nM as final concentration) of 17-beta-estradiol (E2) in assay medium using a BioRAPTR FRD (Flying Reagent Dispenser, Aurora Discovery, San Diego, CA). The plates were incubated at 37C and 5% CO2 for 16 hr. Then 1 uL of LiveBLAzerTM B/G FRET substrate was added using a Flying Reagent Dispenser, the plates were incubated at room temperature for 2 hours, and fluorescence intensity was measured by an Envision plate reader (PerkinElmer, Shelton, CT).
On the % scale 0 is the no-effect control and ±100 the full control effect.

Chain of Estrogen receptor beta (Homo sapiens) (Q92731 whole entry, looked up): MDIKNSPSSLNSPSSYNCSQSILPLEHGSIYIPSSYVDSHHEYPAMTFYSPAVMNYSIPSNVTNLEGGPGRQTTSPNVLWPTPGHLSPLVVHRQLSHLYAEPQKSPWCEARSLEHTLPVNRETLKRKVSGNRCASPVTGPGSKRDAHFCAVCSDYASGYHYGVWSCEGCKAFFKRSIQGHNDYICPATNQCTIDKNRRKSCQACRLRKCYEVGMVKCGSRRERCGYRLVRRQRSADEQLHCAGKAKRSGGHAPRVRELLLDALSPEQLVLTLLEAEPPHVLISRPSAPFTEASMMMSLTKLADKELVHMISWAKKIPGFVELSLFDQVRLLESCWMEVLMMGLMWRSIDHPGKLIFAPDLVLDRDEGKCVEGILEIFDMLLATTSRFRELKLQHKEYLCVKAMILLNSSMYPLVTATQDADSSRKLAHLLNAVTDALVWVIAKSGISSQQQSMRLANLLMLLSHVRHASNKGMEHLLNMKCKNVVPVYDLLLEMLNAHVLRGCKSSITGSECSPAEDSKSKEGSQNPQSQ

Row | Structure (SMILES) | activity, negative = inhibition
1 | O=P(O)(O)Oc1ccccc1 | -1.14% (inactive)
2 | Cc1oc(=O)oc1COC(=O)[C@@H]1N2C(=O)[C@@H](NC(=O)[C@H](N)c3ccccc3)[C@H]2SC1(C)C | 22.1% [at 42.5 µM] (inactive)
3 | O=C(O)CCC(=O)OC[C@@H](NC(=O)C(Cl)Cl)[C@H](O)c1ccc([N+](=O)[O-])cc1 | 7.4% [at 42.5 µM] (inactive)
4 | CC(=O)OC(C)C[N+](C)(C)C (stereo not given) | 18.6% [at 42.5 µM] (inactive)
5 | O=c1[nH][nH]c(=O)c2cc([N+](=O)[O-])ccc12 | 0.912% (inactive)
6 | CCCCCCC(O)CCCCCCCCCCC(=O)OC (stereo not given) | -30.2% (inactive)
7 | CCOC(=O)C(C)O (stereo not given) | 16.4% (inactive)
8 | CC(C)C1CCC(C(=O)N[C@H](Cc2ccccc2)C(=O)O)CC1 (stereo not given in full) | -0.637% [at 42.5 µM] (inactive)
9 | ClC1=C(Cl)C1(Cl)Cl | 2.5% (inactive)
10 | CC(C)C(=O)OCCOc1ccccc1 | -0.921% (inactive)
11 | CCCc1nc2c(C)cc(-c3nc4ccccc4n3C)cc2n1Cc1ccc(-c2ccccc2C(=O)O)cc1 | -16.3% [at 42.5 µM] (inactive)
12 | CCN(Cc1cccc(S(=O)(=O)O)c1)c1ccc(C(=C2C=CC(=[N+](CC)Cc3cccc(S(=O)(=O)O)c3)C=C2)c2ccccc2S(=O)(=O)[O-])cc1 | 10.2% [at 42.5 µM] (inactive)
13 | COc1ccc(C2C(=O)c3ccccc3C2=O)cc1 | -3.15% [at 42.5 µM] (inactive)
14 | C=CC(=O)O | 0.132% [at 42.5 µM] (inactive)
15 | Cc1cccc2sc(N)nc12 | -11.6% (inactive)
16 | CC1=CC[C@@]23C[C@@H]1C(C)(C)[C@@H]2CC[C@H]3C | 2.24% (inactive)
17 | CC(C)(C)C(O)/C=C/c1ccc2c(c1)OCO2 (stereo not given) | -13.6% [at 42.5 µM] (inactive)
18 | CCN(CC)c1cccc(O)c1 | -3.52% (inactive)
19 | Cc1c(C2(c3cc(Br)c(O)c(Br)c3C)OS(=O)(=O)c3ccccc32)cc(Br)c(O)c1Br | -0.363% (inactive)
20 | C[C@@H]1C[C@H]2[C@@H]3CCC4=CC(=O)C=C[C@]4(C)[C@@]3(F)[C@@H](O)C[C@]2(C)[C@@]1(O)C(=O)COP(=O)(O)O | 7.25% (inactive)

Row | Structure (SMILES) | activity, negative = inhibition
21 | CC1CCCO1 (stereo not given) | 0.605% (inactive)
22 | CC(CO)(CO)C(=O)O | 4.95% (inactive)
23 | COC(=O)Nc1nc2ccc(C(=O)C3CC3)cc2[nH]1 | 0.0148% [at 42.5 µM] (inactive)
24 | CCCCCCCCCCCCCC(=O)OCC(O)CO (stereo not given) | -9.99% (inactive)
25 | CC1CCCC(=O)C1=O (stereo not given) | 2.67% (inactive)
26 | Cc1cc(CCC(=O)OCCOCCOCCOC(=O)CCc2cc(C)c(O)c(C(C)(C)C)c2)cc(C(C)(C)C)c1O | -18.7% (inactive)
27 | Cc1cc(CCCOc2c(C)cc(-c3noc(C(F)(F)F)n3)cc2C)on1 | 2.32% [at 42.5 µM] (inactive)
28 | Cc1ccc(S(=O)(=O)NC(=O)NC2CCCCC2)cc1 | -0.696% [at 42.5 µM] (inactive)
29 | O=C(O)CNC(=O)c1ccccc1I | 11.9% [at 42.5 µM] (inactive)
30 | CCOCCC(=O)OCC | 0.988% (inactive)
31 | CC(C)(O)CCc1ccccc1 | 6.23% (inactive)
32 | CC(C)(C)CCCCCCOC(=O)c1ccccc1C(=O)OCCCCCCC(C)(C)C | 5.1% (inactive)
33 | CC[C@H]1OC(=O)[C@H](C)[C@@H](O[C@H]2C[C@@](C)(OC)[C@@H](O)[C@H](C)O2)[C@H](C)[C@@H](O[C@@H]2O[C@H](C)C[C@H](N(C)C)[C@H]2O)[C@](C)(O)C[C@@H](C)C(=O)[C@H](C)[C@@H](O)[C@]1(C)O | 9.86% [at 42.5 µM] (inactive)
34 | CC(O)Cn1cnc2c1c(=O)n(C)c(=O)n2C (stereo not given) | -3.25% [at 42.5 µM] (inactive)
35 | CCCCCCOC(=O)CCCCC | 11.2% (inactive)
36 | CCN(CC)CCOc1ccccc1C(=O)CCc1ccccc1 | -10.4% [at 42.5 µM] (inactive)
37 | OCC(CO)n1cnc(-c2ccc(F)cc2)c1-c1ccnc(Oc2ccccc2)n1 | -1.89% (inactive)
38 | CC(=O)N[C@@H](Cc1ccc(O)cc1)C(=O)O | 3.52% [at 42.5 µM] (inactive)
39 | CCCCCCCCCCCCCOC(=O)CCSCCC(=O)OCCCCCCCCCCCCC | -0.0397% [at 19 µM] (inactive)
40 | CC1=C2[C@@H]([C@H](C)CC[C@H]2/C=C(\C)C(=O)O)[C@H](O)C1 | 5.94% (inactive)
